Compounds without any hit were thinned out: in the full panel of roughly 83,000, 20% have a hit.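 Growth was measured after 48 h exposure to one concentration of compound in 96-well plates. Values under 10 count as active.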 A number with no mark means an inactive call. Calls of active or inactive are those of the source.
How the values were obtained:
Experiment in all cases: NCI-60 one-dose screen, 48 h (100 = growth as untreated, 0 = no growth, -100 = all killed)
SR leukemia = details: 10 µM unless noted
RPMI-8226 leukemia = details: 10 µM unless noted
OVCAR-8 ovarian = details: 10 µM unless noted
OVCAR-5 ovarian = details: 10 µM unless noted
OVCAR-4 ovarian = details: 10 µM
IGROV1 ovarian = details: 10 µM unless noted
OVCAR-3 ovarian = details: 10 µM unless noted
HS 578T breast = details: 10 µM unless noted
NCI/ADR-RES ovarian = details: 10 µM unless noted
T-47D breast = details: 10 µM unless noted
BT-549 breast = details: 10 µM unless noted
MDA-MB-435 melanoma = details: 10 µM unless noted
SW-620 colon = details: 10 µM unless noted
MCF7 breast = details: 10 µM unless noted
HCT-116 colon = details: 10 µM unless noted
HCC-2998 colon = details: 10 µM unless noted
KM12 colon = details: 10 µM unless noted
SK-OV-3 ovarian = details: 10 µM unless noted

Compound	growth (SR leukemia)	growth (RPMI-8226 leukemia)	growth (OVCAR-8 ovarian)	growth (OVCAR-5 ovarian)	growth (OVCAR-4 ovarian)	growth (IGROV1 ovarian)	growth (OVCAR-3 ovarian)	growth (HS 578T breast)	growth (NCI/ADR-RES ovarian)	growth (T-47D breast)	growth (BT-549 breast)	growth (MDA-MB-435 melanoma)	growth (SW-620 colon)	growth (MCF7 breast)	growth (HCT-116 colon)	growth (HCC-2998 colon)	growth (KM12 colon)	growth (SK-OV-3 ovarian)
CCCN1CC(c2ccc(OC)c(OC)c2)=C(c2cn(C(=O)OCC)c3ccccc23)C1=O	25.3%	63.8%	71.5%	83.1%	62.3%	40.2%	2% (active)	48.1%	29.5%	36.5%	58.6%	-10.5% (active)	31.5%	20.4%	21%	78.3%	32.3%	–
CCN1CCN(CC(=O)Nc2nc3ccc(NCc4ccc(Cl)cc4)cc3s2)CC1	15.8%	39.6%	78%	74.6%	80.4%	70.9%	62.1%	70.5%	82.6%	50.6%	76.4%	-10.6% (active)	22%	33.6%	12.6%	82.1%	59.9%	–
CC(C)(C)c1cc(C(=O)N2CCC(C(=O)NCCN)CC2)cc(C(C)(C)C)c1	98.4%	94.4%	99%	98.9%	105%	95.6%	104%	92%	104%	78.8%	95.4%	98%	103%	92%	99.4%	106%	105%	–
N=C(N)c1ccc(-c2ccc(-c3ccc(-c4cccs4)s3)s2)cc1F	18.6%	49.4%	102%	75.8%	90.5%	93.5%	91.4%	101%	102%	87.7%	99.3%	94.1%	91.5%	64.9%	83.6%	69%	100%	–
COc1ccc2c(c1)c(-c1noc(C(=O)c3cn(C)c4ncc(Br)cc34)n1)cn2C	64%	62.2%	74.4%	80.4%	42.9%	54.3%	30.5%	27.8%	59.7%	49.7%	82.7%	63.1%	43.6%	79.9%	50.3%	92.9%	66.7%	–
CCN(CC)c1ccc2cc(NC(=O)OCCNC(=O)CCNC(=O)[C@H](CC(C)C)NC(=O)C(C)(C)NC(=O)C(C)(C)NC(=O)[C@H](CC(C)C)NC(=O)CCNC(=O)C(C)(C)NC(=O)[C@H](CC(C)C)NC(=O)CCNC(=O)[C@@](C)(CC)NC(=O)[C@H](C)NC(=O)CCNC(=O)C(C)(C)NC(=O)[C@H](C)NC(=O)[C@@H]3CCCN3C(=O)[C@@](C)(CC)NC(=O)[C@H](Cc3ccccc3)NC(=O)C3CCCN3C(=O)C(C)(C)NC(=O)C3CCCN3C(=O)C(C)(C)NC(C)=O)c(=O)oc2c1 (stereo partly drawn)	-52.9% (active)	-60.4% (active)	-74.8% (active)	-87.7% (active)	-94.9% (active)	-69.3% (active)	-100% (active)	-60.1% (active)	-93.5% (active)	-71.4% (active)	-93.3% (active)	-76.2% (active)	-77.4% (active)	-88.2% (active)	-91.2% (active)	-94.2% (active)	-98.5% (active)	–
CSc1nc2c(c(=O)n1C)C1(C(=O)N(Cc3ccccc3)c3ccccc31)c1c(nc(SC)n(C)c1=O)N2	104%	59.2%	85.5%	102%	99.5%	98%	75.2%	97.9%	95.2%	63.7%	104%	107%	94.3%	82.6%	93%	99.6%	87.9%	–
CCNC(=O)N1CCc2c(Cl)c3c(c(OC)c2[C@@H]1[C@H]1OCc2c1ccc(OC)c2OC)OCCO3	18.3%	17.3%	30.7%	38.1%	57.6%	29.1%	-5.71% (active)	14.5%	1.11% (active)	20.5%	55.9%	-43.4% (active)	17.5%	16.1%	18.2%	61.1%	18.7%	–
COc1ccc(-c2nc3ccccn3c2/C=C/C(=O)c2cc(OC)c(OC)c(OC)c2)cc1OC	27%	-26% (active)	14.1%	24.5%	17.8%	–	–	6.05% (active)	-4.39% (active)	2.52% (active)	-0.101% (active)	20.3%	14.6%	4.01% (active)	10.3%	16.4%	3.9% (active)	6.61% (active)
CCCCCCCCCCCCCC[n+]1cccc(C(N)=O)c1	-25.9% (active)	-51.2% (active)	18%	44.2%	14.5%	–	-32.4% (active)	–	105%	49.8%	-49.9% (active)	-36.5% (active)	0.686% (active)	39.4%	20.8%	-51.8% (active)	-87.1% (active)	23.3%
Cc1ccc(-c2cc(-c3ccc(C)cc3)nc(N3CCN(CCNc4ccnc5cc(Cl)ccc45)CC3)n2)cc1	-1.09% (active)	19.4%	25.4%	79.4%	-59.4% (active)	5.07% (active)	-53.6% (active)	-22.6% (active)	6.51% (active)	71.8%	67.6%	23.3%	-29.1% (active)	15.5%	-3.1% (active)	16.6%	31.9%	–
COc1ccc(-c2cc(-c3ccc(Cl)cc3)nc(NCCCCNc3ccnc4cc(Cl)ccc34)n2)cc1	9.44% (active)	23.8%	-23.3% (active)	96.2%	73.3%	60.8%	96%	81.5%	72.2%	78.1%	85.5%	93.8%	-61.8% (active)	-69.3% (active)	23.4%	26.1%	76.2%	–
Cn1cc(-c2nnc(-c3cn(C)c4ncccc34)o2)c2ccccc21	19.1%	31.3%	49.8%	55.5%	36.5%	28%	-12% (active)	30.9%	11.9%	12.2%	42.4%	-32.8% (active)	26.7%	20.2%	23%	65.7%	22.1%	–
CC(C)(C)c1cc(C(=O)Nc2ccc(C(=O)NCCN)cc2)cc(C(C)(C)C)c1	-40.4% (active)	15.6%	72.2%	49.3%	62.3%	52.9%	54.6%	81.7%	92.4%	27.3%	87.6%	-49.5% (active)	1.34% (active)	3.31% (active)	12.8%	1.78% (active)	12.9%	–
CNC(=O)c1cc(Oc2cccc3nc(NC(=O)Nc4cc(C(F)(F)F)cc(C(F)(F)F)c4)ccc23)ccn1	47.9%	41.1%	37.2%	33.3%	-38.2% (active)	51.4%	-15% (active)	22.2%	49.5%	15.5%	46.1%	40.2%	63.8%	50.4%	36.7%	79.7%	53.8%	–
